# Measured values reported in PubChem BioAssay (Tox21).
# Results filed as inconclusive are left out. Where a call stands in place of a potency, no number is given. The source made the active and inactive calls. Calls come from the whole dose curve; as a rule, active = well fitted activation curve with a large enough effect in the repeat runs; inconclusive = weak or mixed curves, or effect the other way; inactive = no such curve, though single readings can be large or run the other way.
# Assay: qHTS assay to identify small molecule agonists of the retinoic acid receptor (RAR) signaling pathway (AID 1159553)
# Conditions: C3RL4 RARE luciferase reporter, agonist, 6 h; series mostly up to 73.3 µM
# Outline: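 Agonist activity was scored in C3RL4 cells bearing a retinoic acid response element luciferase construct. Cells were treated with compounds for 6 hr at 37 C, and luciferase signal was measured as luminescence.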
# Potency is the fitted concentration of half-maximal effect.
row,Structure (SMILES),Potency
1,Cn1ccc2cc3c(cc21)CCN3C(=O)Nc1cccnc1,2310 nM (active)
2,Oc1ccc2c(c1)OC[C@@H](N1CCC(O)(c3ccc(F)cc3)CC1)[C@H]2O,531 nM (active)
3,O=C(O)Cc1cc(I)c(Oc2cc(I)c(O)c(I)c2)c(I)c1,inactive
4,CCOC(=O)Cn1c(=O)sc2cccc(Cl)c21,inactive
5,COc1ccc2cc(C=O)ccc2c1,inactive
6,Oc1cc(O)c2c(c1)O[C@H](c1ccc(O)c(O)c1)[C@H](O)C2,inactive
7,OC[C@H]1O[C@@H]2O[C@H]3[C@H](O)[C@@H](O)[C@@H](O[C@H]4[C@H](O)[C@@H](O)[C@@H](O[C@H]5[C@H](O)[C@@H](O)[C@@H](O[C@H]6[C@H](O)[C@@H](O)[C@@H](O[C@H]7[C@H](O)[C@@H](O)[C@@H](O[C@H]8[C@H](O)[C@@H](O)[C@@H](O[C@H]9[C@H](O)[C@@H](O)[C@@H](O[C@H]1[C@H](O)[C@H]2O)O[C@@H]9CO)O[C@@H]8CO)O[C@@H]7CO)O[C@@H]6CO)O[C@@H]5CO)O[C@@H]4CO)O[C@@H]3CO,inactive
8,N#CCc1ccccc1[N+](=O)[O-],inactive
9,CCCCCCCCCCCCI,inactive
10,CN(C)C(=O)Nc1ccccc1,inactive
11,COc1ccc(NC(C)=O)cc1,inactive
12,CCCC(C)CO (configuration not stated),inactive
13,NC1CCN(c2cccc(Cl)n2)CC1,inactive
14,CCCC(C)C(=O)O (configuration not stated),inactive
15,C1C2OC2C2C1C1CC2C2OC12 (configuration not stated),inactive
16,CCC(=O)c1cccc(Cl)c1,inactive
17,O=S(=O)(c1cccc2cnccc12)N1CCCNCC1,inactive
